Screening data from PubChem.
CYP2C19 inh – blockers of cytochrome P450 2C19 activity – biochemical, luminescence, ADME assay, primary screen; CYP2C19 Supersomes, luciferin-H EGE luminescence, 30 min; inhibition, % at 5 µM; 21% of 96,000 active;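 active means CYP2C19 inhibition above a set limit at 5 µM in the primary screen, cut at about 50% in these data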
CYP2C9 inh – blockers of cytochrome P450 2C9 activity – biochemical, luminescence, ADME assay, primary screen. CYP2C9 Supersomes, luciferin-H conversion. inhibition, % at 5 µM. 20% of 96,000 active;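 active means blocking of liver enzyme CYP2C9 beyond about 50% at 5 µM, limit read from the data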
Target sequence (P11712 whole entry, looked up): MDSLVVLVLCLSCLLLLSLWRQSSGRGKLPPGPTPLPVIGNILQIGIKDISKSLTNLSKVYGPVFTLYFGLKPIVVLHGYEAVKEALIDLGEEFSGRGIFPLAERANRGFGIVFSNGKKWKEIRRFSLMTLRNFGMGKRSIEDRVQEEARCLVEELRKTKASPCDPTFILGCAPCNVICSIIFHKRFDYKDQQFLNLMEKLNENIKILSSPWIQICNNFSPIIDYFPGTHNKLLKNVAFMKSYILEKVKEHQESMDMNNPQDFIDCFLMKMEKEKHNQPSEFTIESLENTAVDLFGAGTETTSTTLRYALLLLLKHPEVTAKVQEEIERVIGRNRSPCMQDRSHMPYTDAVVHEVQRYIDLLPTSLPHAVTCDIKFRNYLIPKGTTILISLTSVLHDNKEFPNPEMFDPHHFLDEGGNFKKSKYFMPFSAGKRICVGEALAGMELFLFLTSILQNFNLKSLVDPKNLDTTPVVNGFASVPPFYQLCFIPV
CYP2C19 act – human CYP2C19 activators, primary screen, biochemical, luminescence | recombinant CYP2C19, luciferin-H EGE luminescence; stronger effect = higher value; 0 = fully inhibited enzyme, 1 = untreated enzyme | 96,000 tested, under 10 active | AID 1025, 2008 | activation factor at 5 µM;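 active means activation factor of at least 2 at 5 µM in the primary screen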
CYP2C9 act – human CYP2C9 activators, primary screen, biochemical, luminescence | AID 1024, 2008 | 1.4% of 96,000 active | activation factor at 5 µM | recombinant CYP2C9, luciferin-H conversion; stronger effect = higher value; factor 1 = untreated enzyme, 0 = blocked;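 active means activation factor of 2 or more for CYP2C9 at a 5 µM dose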
Large screens that a line does not name were inactive. Compounds with a hit are over-represented: about 31% of the library has one in this group of screens.

CC(=O)c1ccccc1Oc1nc(CN2CCOCC2)nc2scc(-c3cccs3)c12	CYP2C19 inh 85, CYP2C9 inh 72
COc1ccc(-n2sc3c(c2=S)-c2cc(OC)ccc2NC3(C)C)cc1	CYP2C9 inh 81.6
CC1CCCC(C)N1C(=O)CSc1nnc(COc2ccccc2)n1-c1ccccc1 (stereo not drawn)	CYP2C19 inh 65
CCC(CO)Nc1ncnc2c1cnn2-c1ccc(Cl)cc1 (stereo not drawn)	CYP2C9 inh 65
Cc1cc(S(=O)(=O)N2CCCC2)ccc1OCC(=O)NCc1ccco1	CYP2C9 inh 50.0
COc1ccc(C)cc1Cn1c(S(C)(=O)=O)nc2ccccc21	CYP2C19 inh 98, CYP2C9 inh 62
COc1cc(-c2nc(-c3ccccn3)no2)cc(OC)c1OC	none
Cc1c(C(N)=O)sc2ncn(CC(=O)OC(C)C)c(=O)c12	none
CCOc1ccc(NC(=O)c2cc3n(n2)C(C(F)(F)F)CC(c2ccco2)N3)cc1 (stereo not drawn)	none
O=c1c2ccccc2nnn1Cc1nnc(-c2ccccc2Br)o1	CYP2C19 inh 82
O=C(N/N=C/c1ccncc1)c1cc2c(ccc3ccccc32)o1	none
O=C(CSc1nc(O)cc(=O)n1-c1ccccc1)NCc1ccccc1	none
CCOC(=O)C1CCCN(c2c(NCCN(CC)c3ccccc3)c(=O)c2=O)C1 (stereo not drawn)	CYP2C19 inh 68
CCOC(=O)c1cccc(NC(=O)/C(=C\c2ccccc2)NC(=O)c2ccccc2Cl)c1	CYP2C9 inh 56
Cc1csc2nc(CNS(=O)(=O)c3ccc4c(c3)OCCO4)cn12	CYP2C19 inh 64
S=C(Nc1ccccc1)N1CCCCCC1	none
COC(=O)c1cc(=O)nc2sc(-c3ccc(F)cc3)nn12	none
O=C1c2ccccc2C(=O)N1CC1=CCS(=O)(=O)C1	none
O=C(OCCCN=C1NS(=O)(=O)c2ccccc21)c1ccccc1F	none
O=S(=O)(c1ccccc1)c1nc(-c2ccco2)oc1NCc1ccco1	none
Cc1ccccc1C(=O)O/N=C/c1c(N2CCOCC2)n(C)c2ccccc12	CYP2C9 inh 88.3
Cc1cccc(-c2oc(C)c(C)[n+]2[O-])c1	none
CC(C)(C)C(=O)/C(C#N)=c1\s/c(=C\c2ccncc2)c(=O)n1CCCN1CCOCC1	none
COc1ccc(CC(=O)Nc2ccc(/C(C)=N/NC(=O)c3cccc([N+](=O)[O-])c3)cc2)cc1	none
CCOC(=O)N1CCC(NC(=O)C2CCCN(C(=O)c3cc4sccc4n3C)C2)CC1 (stereo not drawn)	none
CC(C)NS(=O)(=O)c1ccc(OCC(=O)NCC2CCCO2)c(Cl)c1 (stereo not drawn)	CYP2C19 inh 67, CYP2C9 inh 66
C=C(C)C(=O)Nc1ccc(OC(F)(F)C(F)F)c(NC(=O)C(=C)C)c1	none
NC(=O)c1c(NC(=O)c2cccs2)sc2c1CCCCCC2	CYP2C19 inh 83.5, CYP2C9 inh 84.7
COc1ccc(CCn2nnnc2C(C(C)C)N2CCN(c3ncccn3)CC2)cc1OC (stereo not drawn)	CYP2C9 inh 71.7
CCN(CC)S(=O)(=O)c1cc(C(=O)Nc2ccccc2C(=O)O)ccc1OC	CYP2C9 inh 86
COc1ccc(/C=N\NC(=O)C2C(=O)NCC2c2ccccc2)cc1O (stereo not drawn)	none
COc1ccc(CC(=S)N2CCOCC2)cc1	CYP2C19 inh 96
NC(=O)CSc1nnc(CNc2cccc(Cl)c2)n1CCc1ccccc1	none
COc1ccc(C(=O)CSc2nnc(CNC(=O)c3ccc(OC)c(OC)c3)n2C)cc1	none
CCOC(=O)C1CCN(C(=O)Nc2ccc(OC)c(OC)c2)CC1	none
Cc1ccc([C@@H]2C3COCC=C3C(C#N)=C(N)C2(C#N)C#N)o1 (stereo partly drawn)	CYP2C19 inh 69
CCOC(=O)N1CCN(C(=O)c2ccc(CS(=O)(=O)c3ccccc3OC)o2)CC1	none
O=C1c2ccccc2C(=O)N1CN(C(=O)COc1ccccc1)c1ccccc1	CYP2C19 inh 58
CCCCCSc1nnc2c(n1)OC(c1cccn1C)N(C(C)=O)c1ccccc1-2 (stereo not drawn)	CYP2C9 inh 82.6
N=c1ccn(Cc2cccc(Cl)c2)cc1	none
O=C(NCc1cccc(F)c1)C1CCN(S(=O)(=O)Cc2ccccc2)CC1	none
COCCn1nnnc1C(c1cccc(C(F)(F)F)c1)N1CCN(Cc2ccccc2)CC1 (stereo not drawn)	none
